According to the supplement of paper PMC6555819:

How the values were obtained:
Experiment in all cases: PBM binding z-score (relative to random genomic background probes); higher = stronger binding; sequences stand for … in GC…GCGATTGACAGCGTAGAATGAAGG
[1] = system: FXR:RXRa (NR concentration 270 nM, RXRa partner concentration 90 nM)
Outline: (§1)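 Binding z-scores were set against random background probes. The data came from custom Agilent 4×180K protein-binding microarrays carrying double-stranded probes with 34-nt variable regions, incubated 1 h with ligand-free nuclear receptor dimers. Partner-specific antibodies detected binding, and scanned fluorescence was regression-normalized.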

[2] = system: LXRa:RXRa (NR concentration 270 nM, RXRa partner concentration 90 nM)
Outline: as §1

[3] = system: LXRa homodimer (NR concentration 270 nM)
Outline: as §1

[4] = system: LXRb:RXRa (NR concentration 270 nM, RXRa partner concentration 90 nM)
Outline: as §1

[5] = system: LXRb homodimer (NR concentration 270 nM)
Outline: as §1

[6] = system: PPARa:RXRa (NR concentration 270 nM, RXRa partner concentration 90 nM)
Outline: as §1

[7] = system: PPARg:RXRa (NR concentration 180 nM, RXRa partner concentration 90 nM)
Outline: as §1

[8] = system: PPARg:RXRa 270nM:90nM, anti-RXR (NR concentration 270 nM, RXRa partner concentration 90 nM)
Outline: as §1

[9] = system: PPARg:RXRa 30nM:10nM, anti-RXR (NR concentration 30 nM, RXRa partner concentration 10 nM)
Outline: as §1

[10] = system: PPARg:RXRa 90nM:30nM, anti-RXR (NR concentration 90 nM, RXRa partner concentration 30 nM)
Outline: as §1

Sequence	PBM binding z-score [1]	PBM binding z-score [2]	PBM binding z-score [3]	PBM binding z-score [4]	PBM binding z-score [5]	PBM binding z-score [6]	PBM binding z-score [7]	PBM binding z-score [8]	PBM binding z-score [9]	PBM binding z-score [10]
ATCTCTAGGTAAAAGTGCAGTGAATCCCGAGGAT	0.179	-0.141	-0.393	0.0767	0.339	2.81	4.31	5.78	3.66	6.27
TCTTGTAGATCAAGCAGGTTGAGAAAGCCTGAGT	0.128	0.187	-0.471	-0.223	-0.57	0.441	-0.512	0.973	2.32	1.66
CATCAAAGTTCAAGGTAACGTAACAGAAAGCAGC	6.68	5.7	3.88	3.79	2.13	4.66	3.59	4	1.71	2.82
CTGGAAAGGTCGGTTGAGGTGAGTATACGGATAA	2.81	1.32	0.136	1.12	-0.219	2.57	0.576	0.975	-0.182	0.424
GATACAGGGTCAGATAGAGGCCAGAGTATGGAAA	4.95	3.16	0.138	3.03	0.456	4.58	3.32	3.11	1.18	2.09
CCGACTGGGGCAAGGTTCCCATAACGCACAGCCA	-0.116	-0.36	-0.312	-0.226	-1.24	1.17	3.1	3.89	2.1	3.38
GGAACGAGGGCATTCGAGTTGATAGCCTGGCGAT	0.904	1.66	-0.751	0.0314	-0.65	1.42	0.665	0.992	-0.34	0.776
TCGAGGAGGTTAGGGGCATTCAGAATGGCGTCGA	1.12	0.91	-0.0426	1.71	0.134	1.94	0.354	1.08	1.19	1.09
CCTTACCGGTCACGAGGTTATAGCACGACGAGCG	2.69	3.04	2	2	0.699	2.85	2.12	2.07	0.437	1.06
ATCGAAAGGTCGAGGTAAGTATAGAGAAAGGGAA	3.98	3.46	0.361	2.66	0.336	4.29	2.72	3.32	1.2	2.24
TCTATTAGTTGAAGGGGAACCGACGAGTCCGTTT	1.21	1.19	0.437	1.19	0.829	1.23	0.0273	2.51	4.36	3.48
GCGACTGGGGCATCAGCAGGGTACCATAACTTAA	-0.653	-0.542	-0.531	0.192	-0.913	0.58	0.759	0.382	-0.46	-0.166
TCTTGTAGATCAACAGGATGTTAAGAAAGATCGA	0.365	0.173	-0.3	0.12	-0.659	0.612	0.227	1.3	2.66	1.97
ATATGTTGGTTAGCTGGGGTCATTCAGACTAGGC	3.89	4.15	2.39	4.32	1.69	4.26	1.3	2.46	0.784	1.8
GCTTATAGATCAAGGTTAAGAAAGACTAAGCTAA	0.198	0.766	-0.148	0.438	-0.382	1.4	0.991	1.57	0.403	1.13
GTACCAAGGTGAATAGGTCGTTGTTGAGTAGGCG	0.827	0.686	-0.152	0.303	-0.821	2.07	1.18	1.21	0.0125	0.678
CAAACTAGGTCACAGGTCAAAGTCGAGCCAACCA	6.7	5.19	3.25	4.68	1.16	6.88	12.3	9.67	10.4	11
TCTTGTAGATTAATAGAGGTTAAGAAAGTGCGCT	1.31	4.17	2.85	2.28	0.623	2.07	0.283	2.2	3.11	2.59
CGTCAAAGTTCAAGGTAACATAACAGAAAGCAGC	6.08	5.39	2.7	3.37	1.22	4.67	4.56	5.16	2.16	3.9
AGAATGAGGTTAAGATCACGGAAACAGAATACAT	2.44	1.8	0.0665	1.91	0.115	3.74	2.6	2.66	1.17	2.11
AGAATGAGGTTATACATAGATCAGGGAAGAAAGT	1.88	2.05	0.223	1.56	0.151	3.07	2.28	1.87	0.974	1.4
CCTAGTTGGTCAAGGTCATACACGCTATAGGTAC	4.77	4.27	2.86	3.52	0.89	3.97	2.79	3.21	1.22	2.74
TCGCCTAGGTCATGCGGGCCAGTATAGTGTCGGC	4.09	2.65	0.228	1.72	-0.926	3.47	1.56	2.12	1.32	1.71
GCAGCTAGGTCAGGTTGGTCAGCTAACGGGTACG	1.03	0.422	-0.282	-0.023	-0.983	1.2	0.443	0.714	-0.586	-0.0508

Sequence	PBM binding z-score [1]	PBM binding z-score [2]	PBM binding z-score [3]	PBM binding z-score [4]	PBM binding z-score [5]	PBM binding z-score [6]	PBM binding z-score [7]	PBM binding z-score [8]	PBM binding z-score [9]	PBM binding z-score [10]
TCGAGTTGGTTAGGGGCATTCAGAATGGCGTCGA	0.222	0.121	-0.233	0.793	-0.112	0.575	-0.307	0.595	0.687	0.343
TATACAGGGTCAAAGACCAGAGTACGAATGTCGA	7.01	5.81	2.11	4.83	2.31	5.9	6.65	5.94	3.43	5.01
CCTTCTGGGCCAAAAAGGTCATTGATGCCGATAA	3.46	4.33	2.97	3.9	0.645	4.48	2.52	3.9	1.16	2.59
AGAATGCGGTTAAGATCAGGGAAACAGAATACAT	-0.249	-0.195	-0.0658	-0.185	-0.913	-0.181	0.331	0.0448	0.301	0.258
CCTAGCAGGCAAATCTGGGTCACTCAAGGCTTGA	0.679	1.35	-0.33	0.851	-0.654	3.07	2.26	2.58	0.128	1.8
AGAATGAGGTTATACGTAGATCATGGAAGAAAGT	2.28	2.35	0.00529	1.76	0.0323	3.28	2.34	2.58	1.01	1.79
TTACCAAGGTGAAGCTCGTTGATCCCTCTGTAGA	0.0851	-0.0821	-1.1	-0.274	-1.24	1.09	-0.0345	0.378	0.125	0.429
CGTCAAAGTTCAAGGTAACTTAACAGAAAGCAGC	6.07	5.46	2.56	3.35	0.919	4.5	4.23	4.97	1.81	3.84
CGTCCAAGGTCAGCAGGTCAGTGAGAGCGACGTG	5.85	4.1	0.541	2.94	-0.239	4.74	4.1	4.36	1.29	2.94
CCAGACAGGTGAAAGGTAACTCAATCTGGTACGC	0.545	0.735	-0.0709	1.09	-0.161	3.43	5.5	6.13	3.94	5.99
AATACAGGGTCACTAAGCCAGAGTAGGTACGAAT	6.17	4.69	0.732	3.96	0.99	5.51	6.22	5.26	2.31	3.83
GCTTGTAGACCAAGGTTAAGAAAGACTAAGCTAA	-0.248	0.608	-0.357	0.335	-0.903	1.16	0.792	1.61	0.387	1.17
CGTCCAAGGTCAAAGCTAGGTCAGTGAAAGCATT	7.24	5.98	2.25	4.54	1.44	5.65	4.63	5.54	1.86	4.09
CCTACAGGGCCAAAAAGGTCATTGATGCCGATAA	4.22	4.32	2.83	4.2	0.284	4.61	1.51	2.74	0.52	1.49
CAGCCTAGGTCAGGGCCAGTATCGGAGGAACGTT	1.55	0.907	-0.258	0.354	-1.03	1.91	0.418	0.759	-0.713	0.129
TCATATAGGTAAATGCTAGGTGAAAATCCGATCT	0.903	0.851	0.275	0.71	0.611	1.17	0.91	1.95	4.01	3.06
ACTTACGGTTCAACGAGGTTATAGCACGCGTATA	2.96	3.15	1.07	2.64	0.606	3.49	1.09	1.32	0.521	1.03
CCTCGGAGGACAACAGGAGGTTAGAGCTGCCAGA	-0.155	-0.0847	-0.064	-0.556	-0.957	-0.226	0.177	-0.821	-0.597	-0.982
GCTGCTAGGTCAGCTTGGTCAGCTAACGGGTACG	1.35	0.704	-0.534	0.334	0.0113	1.22	0.479	0.718	-0.549	-0.0941
TCCTGTAGATCAAGCAGGTTAAGAAAGCCTGAGT	0.115	0.256	-0.387	0.136	-1.12	0.563	-0.537	1.19	2.38	1.42
CCGACTGGGGCAAGGTTACCAGAACGCACAGCCA	0.168	0.506	-0.288	0.501	-1.15	1.97	2.79	3.43	0.792	2.68
TCAGACAGGTGAAGGGAACTCAGGTACGCAGTCG	0.945	0.772	0.0804	0.859	0.193	1.25	0.602	2.23	3.93	2.93
GATACAGGGTCAGCTAGACGCCAGAGTATGGAAA	4.79	2.3	-0.39	2.07	-0.431	4.71	3.71	3.1	0.594	1.97
TCGAGTACGTTACCAATGGGGCATTCAGCTTTCT	-0.0711	-0.26	-0.435	0.321	-0.0116	0.16	-0.0505	0.394	1.32	0.788
